Measurements published in PubChem BioAssay (NCATS).
Where “and” joins values, the source holds several entries; their conditions need not be identical. Identical values can stand only once. Records with an inconclusive call do not appear. Calls of active or inactive are those of the source. Calls follow the shape of the dose curve; as a rule, active = well fitted curve in the direction sought with a large enough effect; inconclusive = small, poorly fitted or top-dose-only effect, or another doubt; inactive = no such curve, though single readings can be large or run the other way.
% is scaled to controls: 0 for no effect and ±100 for the full control effect.

Experiment: qHTS Assay for Identifying Gametocytocidal Compounds (AID 743244);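 also: actives lower the fluorescent signal which means gametocytes are killed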
Conditions: P. falciparum 3D7 stage III-V gametocytes, alamarBlue, 72 h; max response: active compounds read low
In short: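 Compounds are pinned into medium, gametocytes (stage III–V, 3D7, 20,000 cells/well) added, and plates held 72 h at 37 °C in 5% CO2. AlamarBlue follows for 24 h before fluorescence reading.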
For `CC(=O)O[C@H]1C[C@H](O[C@H]2[C@@H](O)C[C@H](O[C@H]3[C@@H](O)C[C@H](O[C@H]4CC[C@@]5(C)[C@H](CC[C@@H]6[C@@H]5C[C@@H](O)[C@]5(C)[C@@H](C7=CC(=O)OC7)CC[C@]65O)C4)O[C@@H]3C)O[C@@H]2C)O[C@H](C)[C@H]1O[C@@H]1O[C@H](CO)[C@@H](O)[C@H](O)[C@H]1O`, the max response was -19.5% (inactive). With `COc1cc2c(cc1OC)[C@@]13CCN4CC5=CCO[C@H]6CC(=O)N2[C@H]1[C@H]6[C@H]5C[C@H]43` the max response was 18.6% (inactive). With `C#CC(C)(O)CC` (centres undefined) the max response was 4.2% (inactive). In the case of `CNC(C)C(O)c1ccc(O)cc1` (centres undefined), the max response is reported as -4.84% (inactive) and 8.32% (inactive). With `OC[C@@H](O)[C@H]1O[C@@H]2O[C@@H](C(Cl)(Cl)Cl)O[C@@H]2[C@H]1O` the max response was -7.25% (inactive). For `CNC(=O)Oc1ccccc1C(=O)Nc1ccccc1`, the max response was 8.96% (inactive). For `COc1ccc2c3c1O[C@H]1C(=O)CC[C@H]4[C@@H](C2)N(C)CC[C@]314`, the max response was 13% (inactive). In the case of `CC(=O)Oc1ccc2c3c1O[C@H]1[C@@H](OC(C)=O)C=C[C@H]4[C@@H](C2)N(C)CC[C@@]341`, the max response is reported as 1.05% (inactive) and 0.272% (inactive). With `O[C@H]1[C@H]2[C@H](O)CCCN2C[C@H]1O` the max response was -8.84% (inactive).
